The source of these data is PubChem BioAssay (Tox21).

Several values for one entry are separate records, joined by “and”; a condition that tells them apart may be missing. Equal entries are not always repeated. Records with an inconclusive call do not appear. A call without a number means that no potency is given here. The source holds several records for some structures; these can differ, active in one and inactive in another. Activity calls are given as the source filed them. The call rests on the fitted dose curve; in most records, active means well fitted activation curve with a large enough effect in the repeat runs; inconclusive means weak or mixed curves; inactive means flat fitted curve, though single readings scatter.
Potency means the concentration at half of the fitted maximal effect.

The test in a line: A CellTox Green Cytotoxicity Assay to monitor cytotoxicity in HEK293 cells - 8 hour (AID 1224884). Further: nearly all actives have a fitted effect of over 35% in size. The settings on record: CellTox Green fluorescence; series mostly up to 76.8 µM; cytotoxicity increase: at the top concentration. The text has this: National Center for Advancing Translational Sciences [NCATS]
NIH Chemical Genomics Center [NCGC]
U.S. Environmental Protection Agency [EPA]
National Institutes of Environmental Health Sciences [NIEHS]
National Toxicology Program [NTP]
Cell-based models are critical for drug discovery. Determining the natural cytotoxic effects resulting from test compounds is an essential research activity. A CellTox Green Cytotoxicity Assay to monitor cytotoxicity in real time of continues cell culture during 40 hours of the compound treatment was used to screen Tox21 10K library compounds in Hek293 cells. CellTox Green Cytotoxicity Assay is a nonlytic, homogeneous, biofluorescent method to measure cytotoxicity in cell culture after experimental manipulation. The assay system uses a proprietary asymmetric cyanine dye that is excluded from viable cells but preferentially stains the dead cell's DNA. […] Viable cells produce no appreciable increases in fluorescence. Therefore, the fluorescence signal produced by the binding interaction with dead cell DNA is proportional to cytotoxicity.
The mixture of Hek293 cell suspension and reagents were dispensed at 600cells/6 ul/well in 1536-well tissue culture treated black solid bottom plates using a Multidrop dispenser. After the assay plates were incubated at a 37 C/5% CO2 incubator for 5 hours, 23 nL of compounds dissolved in DMSO, positive and negative controls was transferred to the assay plate by a pintool work station. The plates were incubated at 37 C for 40 hours. The fluorescence intensity were measured at 0h, 8h, 16h, 24h, 32h and 40h time points using ViewLux plate reader during compound treatment.
Take `Nc1cc(-c2ccncc2)c[nH]c1=O`: the Potency result is “inactive”.
On the same count and under the same terms, under `NS(=O)(=O)c1cc2c(cc1Cl)NC=NS2(=O)=O` stands “inactive”; under `CCCCCCCCCCCCOCC1CO1` (stereo not given), “inactive”; under `COC(=O)Nc1nc2ccc(Sc3ccccc3)cc2[nH]1`, “inactive”.
The same measure, in the same setting: under `O=Nc1ccc(O)cc1` stands “inactive”; under `CCCCC(CC)COC(=O)CCCCCCCC(=O)OCC(CC)CCCC` (stereo not given), 54.9 µM (active) and inactive; under `O=S(=O)(Oc1ccc(Cl)cc1Cl)c1ccccc1`, “inactive”.
On to `Nc1nc2ncc(CNc3ccc(C(=O)N[C@@H](CCC(=O)O)C(=O)O)cc3)nc2c(=O)[nH]1`, for which the Potency result is “inactive”.
`Clc1cc(Cl)c(Cl)cc1Cl`: the Potency entry was “inactive”.
Same read-out and setting: under `Oc1c(Cl)cc(Cl)c(Cl)c1Cl` stands “inactive”; under `Cc1ccc(C)c(C)c1`, “inactive”; under `Cn1c([N+](=O)[O-])cnc1COC(N)=O`, “inactive”.
For the compound `CC(=O)[C@@]1(O)CC[C@H]2[C@@H]3CCC4=CC(=O)CC[C@]4(C)[C@H]3CC[C@@]21C`, the Potency result is “inactive”.
Turning to `CC(C)n1c(/C=C/[C@@H](O)C[C@@H](O)CC(=O)O)c(-c2ccc(F)cc2)c2ccccc21`, the “cytotoxicity increase” value was 1.09% (inactive).
Turning to `CCCCCCCCCCCCN`, the Potency result is “inactive and 49 µM (active)”.
Consider `CCCCC(CC)C(=O)OCCOCCOCCOC(=O)C(CC)CCCC` (stereo not given), for which the Potency result is “inactive”.
As for `c1ccc2ccccc2c1`, the Potency result is “inactive”.
Consider `C/C=C(C)/C=C/C=C(C)C`, for which the Potency entry is “inactive”.
Turning to `OC1CCCC1`, the Potency entry was “inactive”.
As for `CN(C)c1ccc(C(=N)c2ccc(N(C)C)cc2)cc1`, the Potency entry was “inactive”.
For `CC(C)(CO)COC(=O)C(C)(C)CO`, the Potency result was “inactive”.
On to `Cc1cc(Cc2ccc(N)c(C)c2)ccc1N`, for which the Potency result is “inactive”.
As for `C=C1CC[C@H](O)CC1=C/C=C1\CCC[C@]2(C)[C@@H]([C@H](C)/C=C/[C@H](C)C(C)C)CC[C@@H]12`, the Potency entry was “inactive”.
With `CCCCCCCCC`, the “cytotoxicity increase” value is -7.94% (inactive).
On to `CC[Si](OC(C)=O)(OC(C)=O)OC(C)=O`, for which the Potency result is “inactive”.
In the case of `NCCNCCNCCNCCN`, the Potency entry was “inactive”.
As to `Cc1cc(=O)[nH]c(C(C)C)n1`, the Potency entry was “inactive”.
For the compound `CCCCNC(N)=O`, the Potency entry is “inactive”.
For `CC(C)(N=C=O)c1cccc(C(C)(C)N=C=O)c1`, the Potency entry was “inactive”.
On to `O=C(O)c1ccc([N+](=O)[O-])cc1`, for which the Potency entry is “inactive”.
In the case of `O=C1N=C(O)CN1/N=C/c1ccc(-c2ccc([N+](=O)[O-])cc2)o1`, the Potency result is “inactive”.
Consider `CCOC(=O)[C@H](CCc1ccccc1)N[C@@H](C)C(=O)N1Cc2ccccc2C[C@H]1C(=O)O`, for which the Potency entry was “inactive”.
`C[C@@H](O)[C@H]1C(=O)N2C(C(=O)O)=C(S[C@@H]3CN[C@H](C(=O)N(C)C)C3)[C@H](C)[C@H]12`: the Potency entry is “inactive”.
Take `Nc1c(S(=O)(=O)O)cc(Br)c2c1C(=O)c1ccccc1C2=O`: the Potency result was “inactive”.
Turning to `C=C(C#N)C(=O)OCC`, the Potency result was “inactive”.
In the case of `CC(=O)Nc1ccc(C(=O)O)cc1`, the “cytotoxicity increase” value is 4.69% [at 35.3 µM] (inactive).
`CCCCCCCCCCC=CC1CC(=O)OC1=O` (stereo not given): the Potency entry is “inactive”.
As to `OCC1CCCO1` (stereo not given), the Potency entry is “inactive”.
For `CCC(C)C=O` (stereo not given), the Potency result is “inactive”.
With `CCCCC/C=C\C/C=C\CCCCCCCC(=O)OC`, the Potency entry is “inactive”.
